# BoNT F protease: inhibitors of Botulinum neurotoxin F light chain protease. Multiplex microsphere protease cleavage assay, flow cytometry. inhibition, % at 10 µM. 360,000 tested, 0.22% active; in the data active means inhibition above about 35%, passing the limit was not always enough; inconclusive means no clear call, values can overlap the other calls; further: plate controls were buffer without enzyme for full effect and enzyme alone for no effect
# Autofluor counter: flagged as autofluorescent in microsphere protease counterscreen. AID 624483. fluorescence intensity (test concentration not listed). 360,000 tested, 3.1% active. compound autofluorescence counterscreen, microsphere flow cytometry; active compounds read high; in the data active means fluorescence intensity above about 16000; inconclusive means no clear call, values can overlap the other calls
# DUSP3 inh: inhibitors of human VHR1 phosphatase (DUSP3); recombinant VHR phosphatase, pNPP absorbance; 290,000 tested, 0.52% active; inhibition, % at 13.3 µM; AID 1654; in the data active means inhibition above about 50%
# Anthrax LF prot: blocks Bacillus anthracis lethal factor protease; P15917; multiplex microsphere protease cleavage assay, LF; inhibition, % at 10 µM; 360,000 tested, 0.12% active; further: plate controls were buffer without enzyme for full effect and enzyme alone for no effect
# MazF activator: increases E. coli MazEF RNase cleavage of RNA; activation, % at 20 µM; 350,000 tested, 0.32% active; FAM/BHQ RNA-DNA oligo cleavage fluorescence, 5 h; P0AE70; in the data active means activation above about 50%
# BoNT-A LC inh2: inhibitors of Botulinum neurotoxin A light chain protease; inhibition, % at 10 µM; multiplex microsphere protease substrate cleavage, flow cytometry; 360,000 tested, 0.17% active; further: plate controls were buffer without enzyme for full effect and enzyme alone for no effect
# An asterisk follows results filed as active; u = inconclusive; x = no result shown; + = active, no number. A selection: hits, their analogues and other compounds. The true share with any hit is near 4%. Unless noted, no stated cut-off is given here; in the data, active means inhibition above about 30%; inconclusive means no clear call, values can overlap the other calls; inactive means below that.
SMILES,BoNT F protease,Autofluor counter,DUSP3 inh,Anthrax LF prot,MazF activator,BoNT-A LC inh2
O=C(C1CC(c2ccccc2O)=NO1)N1CCC2(CC1)OCCO2 (stereo not drawn),6.9,20077*,38.8,0.0,1.0,6.1
CCc1ccc(OCCNC(=O)c2ccc(S(=O)(=O)N(C)C)cc2)cc1,0.2,22522*,21.3,-2.5,1.7,0.0
CCOc1ccc(C(CCc2ccccc2)NC(=O)c2ccccc2)cc1OCC (stereo not drawn),5.2,21649*,22.9,1.9,-4.2,u
CCC(NS(=O)(=O)c1ccc(OC)cc1)C(=O)O (stereo not drawn),7.4,8701,-7.7,12.1,5.2,1.4
O=C(CNC(=O)c1ccc(OC(F)F)cc1)NC1CCCc2ccccc21 (stereo not drawn),4.8,5525,9.7,0.0,4.8,3.2
CCCCn1c(SCC(N)=O)nc2c(sc3ccccc32)c1=O,-6.8,4154,-4.1,1.0,-3.0,0.4
O=S(=O)(c1cccc(F)c1)N1CCN(Cc2ccc3c(c2)OCO3)CC1,3.5,16310*,8.3,-3.6,-2.4,0.8
O=c1[nH]nc(CNc2ccc(O)cc2)c2ccccc12,1.6,4446,6.5,1.1,444.4*,-1.1
Cc1cc(S(=O)(=O)NCc2ccccc2)ccc1OCC(=O)NCc1ccccn1,9.4,3620,-1.0,-11.0,-2.8,-2.6
O=S(=O)(NCc1ccco1)c1ccc(S(=O)(=O)N2CCCCC2)cc1,-3.8,23145*,17.9,-5.9,-12.6,-1.4
COC(=O)/C(=C/c1c[nH]c2ccccc12)NC(C)=O,0.2,2138,-7.4,0.0,-2.7,-0.2
Cc1ccc(NC(=O)CCc2ccc(S(=O)(=O)N3CCOCC3)cc2)c(C)c1,3.4,20854*,20.1,-7.8,9.6,u
O=C(Nc1nc(-c2ccccc2)cs1)c1cccc([N+](=O)[O-])c1,-5.8,20697*,20.0,-3.0,5.5,-3.1
Cc1ccc(C)c(NC(=O)c2cc(-c3ccccc3)nn2-c2ccccc2)c1,-1.1,2002,4.0,-1.4,4.2,-0.9
O=C(N/N=C/c1cccs1)C1CC(=O)N(c2ccccc2)C1 (stereo not drawn),3.0,20162*,-1.0,-2.2,2.0,1.2
CCCCOC(=O)C1=C(C)Nc2ncnn2C1c1cccc(OC)c1 (stereo not drawn),2.6,23328*,-4.2,1.5,1.7,-0.3
OCCNc1nc2ccc(Cl)cc2[nH]1,4.1,22121*,2.9,-0.5,1.6,4.2
O=C(CN1C(=O)NC2(CCCC2)C1=O)Nc1ccc(S(=O)(=O)N2CCOCC2)cc1,3.6,4375,-16.7,-5.1,7.8,0.3
Cc1ccc(S(=O)(=O)N2CCN(C(=O)c3cccs3)CC2)cc1C,-1.1,3949,24.2,-2.6,-0.7,-0.4
O=C(CN1CCC(n2nnc3cc(F)ccc32)CC1)NCCc1ccccc1,-6.7,2900,52.9*,0.3,6.3,0.3
Cc1nn(C)cc1/C=N/n1nnnc1N,5.5,17300*,21.1,-10.8,0.2,6.1
CSc1nnnn1-c1c(C)cccc1C,0.8,4505,11.6,-3.7,2.4,-0.6
CCOC(=O)c1sc(N)c(C#N)c1COC(=O)CNC(=O)c1cc(OC)c(OC)c(OC)c1,-4.8,16372*,15.8,-5.2,-147.7,0.0
O=C(Cc1cccs1)N(Cc1cccs1)C1(C(=O)NC2CCCCC2)CCCCC1,-7.1,9635,6.2,2.5,-2.5,-1.0
O=C(COc1ccc(Br)cc1Cl)N1CCN(c2ncccn2)CC1,9.6,2736,x,-4.1,7.5,1.8
SMILES,BoNT F protease,Autofluor counter,DUSP3 inh,Anthrax LF prot,MazF activator,BoNT-A LC inh2
COc1cc(C2CC(=O)c3cnc(NC(=O)COc4ccccc4)nc3C2)cc(OC)c1OC (stereo not drawn),6.2,21520*,4.4,-1.9,11.0,4.4
CCOC(=O)C1CCCN(CCC(=O)Nc2ccccc2)C1 (stereo not drawn),-5.0,u,15.6,-0.7,0.3,-0.9
CC(=NCCN1CCOCC1)c1c(O)n(-c2ccccc2C)c(=O)[nH]c1=O,-2.2,23519*,30.4,-0.2,0.0,-2.5
CN(C)c1ccc(/C=N/NC(=O)c2ccccn2)cc1,1.1,6090,0.0,-6.8,4.6,0.2
COc1ccc(NC(=O)CSc2ncnc3c2cnn3CCc2ccccc2)cc1,-2.3,2225,29.7,-2.8,-2.5,0.1
COCCN1C(=O)C(=O)/C(=C(/O)c2cccc(OC)c2)C1c1ccncc1 (stereo not drawn),11.5,3587,11.3,-5.2,-0.3,0.0
COc1ccc(C2(c3ccc(OC)cc3)NC(=O)N(CC(=O)Nc3ccc(C(=O)N(C)C)cc3)C2=O)cc1,-1.9,4427,14.5,-0.9,3.0,-0.6
CCN1CCCc2cc(CN(CCN3CCOCC3)C(=O)Nc3ccc(C)c(C)c3)ccc21,-9.3,20262*,11.6,-2.3,-14.4,-1.8
Fc1ccc(CNn2cnnc2SCc2ccc(F)cc2)cc1,0.9,6004,-4.7,14.3,4.8,0.9
COc1cc2c(cc1OC)[C@@H](Cc1ccc(OCCC#N)cc1)N(C)CC2,39.8*,3356,8.8,-1.2,6.6,-1.3
CCN(CC)c1ccc(/C=N/Nc2ccccc2)c(O)c1,-0.2,22767*,6.2,-1.5,9.1,1.7
O=C(O)CC/C(=C\c1ccc(Cl)c([N+](=O)[O-])c1)c1nc2ccccc2s1,5.3,8167,-1.5,0.3,-2.2,1.5
CC(C)Oc1ccc(NC(N)=O)cc1,-1.8,8881,15.3,8.3,2.5,-0.5
Cn1cc(C=C2C(=O)NC(=O)NC2=O)c2ccccc21,9.9,3286,22.5,-7.6,+,-2.4
CCCCNC(=O)c1ccc(S(=O)(=O)c2ccc(Cl)cc2)c(NC(C)=O)c1,8.0,21746*,35.5,2.5,4.5,6.2
CC(=O)c1ccc(NC2c3ncccc3C(=O)N2Cc2ccc(F)cc2)cc1 (stereo not drawn),4.4,21897*,36.7,1.3,-3.6,5.2
Cc1cc(C(=O)Nc2sc3c(c2C#N)CCC(C)C3)no1 (stereo not drawn),2.2,11121,9.7,-0.4,-9.8,0.3
Cc1cc(NC(=O)COC(=O)C2CCN(S(=O)(=O)c3ccc(Cl)cc3)CC2)no1,14.8,3059,7.2,8.6,-21.2,2.7
C=CCc1cc(C=O)cc(OC)c1OCc1c(Cl)cccc1Cl,-4.8,24171*,1.3,-1.9,-10.4,u
CCc1ccc(NC(=O)NNC(=O)CCc2ccccc2)cc1,-1.0,4063,44.3,3.6,4.5,-0.7

# Screens as filed in PubChem.
